According to PubChem BioAssay AID738 (SRMLSC, 2007):
Among all 98,000 compounds or so, about 4,900 (5%) were called active. Rule as the data show it: active = inhibition above about 30%; inactive = the rest. For the sample, actives were picked, then their nearest neighbours and some compounds at random.

Experiment: yeast control strain growth suppression – counter-screen for post-Golgi transport modulator project, primary screen (AID 738)
Settings: efflux-deficient yeast background strain, growth absorbance A615, 16 h; at 10 µM; stronger effect = higher value

For `O=C(CNC(=O)Cc1ccccc1)NCC(=O)OCC(=O)c1ccccc1Cl`, which inhibition is on record?
Its inhibition is 13.6% (inactive).

For `COc1ccc(Nc2nc(-c3ccccc3)cs2)cc1`, which inhibition is on record?
Its inhibition is 6.6% (inactive).

Which inhibition does the source give for `C=CCNc1cnn(-c2ccc(C)cc2)c(=O)c1Cl` here?
Its inhibition is 8.21% (inactive).

For `COc1ccc(NC(C)=O)cc1NC(=O)CN1CCN(C2c3ccccc3-c3ccccc32)CC1`, which inhibition is on record?
Its inhibition is 89.2% (active).

Which inhibition does the source give for `CC(C)(CCl)C(=O)Nc1ccc(Sc2ccc(F)cc2)cc1` here?
The inhibition was 37.1% (active).

For `FC(F)(F)c1nc2ccccc2nc1N/N=C/c1ccc(Cl)cc1`, which inhibition is on record?
The inhibition was -2.3% (inactive).

With `CSCc1cc(N2CCOCC2)nc(SCc2ccc(Cl)cc2Cl)n1` as the molecule, how does the inhibition read?
Its inhibition is 7.94% (inactive).

For `COCCOC(=O)C1=C(C)NC(=O)CC1c1cc2c(cc1Br)OCO2` (stereo not given), which inhibition is on record?
The inhibition was -3.67% (inactive).

With `O=c1onc(-c2cccs2)n1Cc1ccccc1` as the molecule, how does the inhibition read?
The inhibition was 2.85% (inactive).

For `CC(C)(C)c1nc(NCC2CCCO2)c2nnn(Cc3ccccc3)c2n1` (stereo not given), which inhibition is on record?
Its inhibition is 12.5% (inactive).

With `COc1ccc(C(C#N)Nc2ccc(C)cc2)cc1` (stereo not given) as the molecule, how does the inhibition read?
The inhibition was 1.82% (inactive).

Which inhibition does the source give for `Nc1ccccc1SCc1cc([N+](=O)[O-])cc2c1OCOC2` here?
Its inhibition is 13.6% (inactive).

For `O=C(COc1ccc(Br)cc1F)NC1CCN(Cc2ccccc2)CC1`, which inhibition is on record?
The inhibition was 37.7% (active).

Which inhibition does the source give for `CCOC1CS(=O)(=O)CC1OCC` (stereo not given) here?
The inhibition was 8.62% (inactive).

Which inhibition does the source give for `CCn1c(SCc2ccc(C)cc2)nnc1-c1nn(-c2ccccc2)ccc1=O` here?
The inhibition was 28.2% (inactive).

Which inhibition does the source give for `CCC(C)n1c(-c2cc(OC)c(OC)c(OC)c2)nc2nc3ccccc3nc21` (stereo not given) here?
Its inhibition is 38.7% (active).

For `CC(C)c1cc(C(N)=O)c(NC(=O)c2cccc(COc3ccc(Br)cc3)c2)s1`, which inhibition is on record?
The inhibition was 15.8% (inactive).

Which inhibition does the source give for `CC1CC(C)CN(C/C=C/c2ccccc2[N+](=O)[O-])C1` (stereo not given) here?
Its inhibition is 7.64% (inactive).

With `CCOC(=O)CN1C(=O)C(=O)c2cc(C)ccc21` as the molecule, how does the inhibition read?
The inhibition was 5.42% (inactive).

For `COc1cc(OC)c(C(=O)NC2CC(C)(C)NC(C)(C)C2)cc1OC`, which inhibition is on record?
Its inhibition is -5.38% (inactive).

With `O=C(CN1CCN(c2nc(-c3ccccc3)cs2)CC1)NCc1ccc2c(c1)OCO2` as the molecule, how does the inhibition read?
Its inhibition is 44.6% (active).

Which inhibition does the source give for `Cc1ccc(-c2nnc(-n3nnc4ccccc43)c3ccccc23)cc1` here?
Its inhibition is 12% (inactive).

With `COc1cccc(-c2nc(S(=O)(=O)c3ccccc3)c(N3CCOCC3)o2)c1` as the molecule, how does the inhibition read?
Its inhibition is 15.6% (inactive).

Which inhibition does the source give for `CCS(=O)(=O)n1nc(-c2ccccc2)nc1SCc1ccccc1` here?
The inhibition was 31.2% (active).

With `CCOC(=O)/C(C#N)=C/c1ccc(OCC(=O)Nc2ccccc2)c(OC)c1` as the molecule, how does the inhibition read?
Its inhibition is 2.95% (inactive).

Which inhibition does the source give for `O=C(CN1C(=O)NC(Cc2ccccc2)(Cc2ccccc2)C1=O)NCC1CCCCC1` here?
Its inhibition is 16.1% (inactive).

Which inhibition does the source give for `Cc1c(C(=O)NCc2ccccc2)cnn1-c1ccccc1` here?
Its inhibition is 9.12% (inactive).

For `CCCCCOC(=O)NCCOC(=O)Nc1ccc(C(=O)OCC)cc1`, which inhibition is on record?
Its inhibition is 43% (active).

For `CC(C)c1ccc(NS(=O)(=O)c2cn(C)c(=O)n(C)c2=O)cc1`, which inhibition is on record?
Its inhibition is 94.4% (active).

With `COc1cc(-c2nn3c(-c4cccc(C)c4)nnc3s2)cc(OC)c1OC` as the molecule, how does the inhibition read?
The inhibition was 26.7% (inactive).

Which inhibition does the source give for `CCOc1ccc(C(=O)Nc2cc(OC)ccc2OC)cc1` here?
The inhibition was -3.51% (inactive).

Which inhibition does the source give for `COc1ccc(C(c2nnnn2Cc2cccs2)N2CCN(c3ccccc3)CC2)cc1OC` (stereo not given) here?
The inhibition was 11.7% (inactive).

Which inhibition does the source give for `CCOC(=O)c1cc2ccccc2nc1C` here?
Its inhibition is 3.8% (inactive).

With `Cc1ccc(S(=O)(=O)N(CC(=O)N2CCc3ccccc3C2)c2cccc(Cl)c2)cc1` as the molecule, how does the inhibition read?
The inhibition was 53.7% (active).

Which inhibition does the source give for `O=C(Nc1ccc(-n2ccnc2P(=O)(O)c2ccccc2)cc1)c1ccccc1Br` here?
The inhibition was 13.2% (inactive).

With `COCCNS(=O)(=O)c1cc(Br)ccc1OC` as the molecule, how does the inhibition read?
The inhibition was 2.48% (inactive).

For `Cc1ccccc1-n1c(C)cc(/C=N/NC(=O)c2ccc(CN3CCOCC3)cc2)c1C`, which inhibition is on record?
The inhibition was 7.99% (inactive).

For `COc1ccc(-c2cc(C(F)(F)F)nc(NCc3cccnc3)n2)cc1`, which inhibition is on record?
The inhibition was 26.7% (inactive).

Which inhibition does the source give for `O=c1c2ccccc2nc2n1C(CSc1ccc(F)cc1)CN2` (stereo not given) here?
The inhibition was 8.1% (inactive).

With `COc1cc(/C=C(/NC(=O)c2ccccc2)C(=O)Nc2cccc(O)c2)c([N+](=O)[O-])cc1OC` as the molecule, how does the inhibition read?
The inhibition was 15.7% (inactive).

With `COc1cnc(SCc2ccc(Cl)c(Cl)c2)nc1Cl` as the molecule, how does the inhibition read?
Its inhibition is 16.9% (inactive).

For `CCOc1ccc(N=C2NC(=O)S/C2=C\c2ccc(O)cc2)cc1`, which inhibition is on record?
The inhibition was 41.5% (active).

For `CCCn1nnnc1NC(=O)COc1ccc(Cl)cc1C`, which inhibition is on record?
Its inhibition is 4.96% (inactive).

Which inhibition does the source give for `Cc1nnc(NC(=O)Nc2ccc(Cl)c(Cl)c2)s1` here?
The inhibition was 3.53% (inactive).

Which inhibition does the source give for `CC(CN1CCOCC1)c1ccccc1` (stereo not given) here?
Its inhibition is 5.77% (inactive).

With `O=c1c2ccccc2nc2n1C(CSCc1ccccc1)CS2` (stereo not given) as the molecule, how does the inhibition read?
Its inhibition is 3.79% (inactive).

For `COc1ccccc1N1CCN(C(=O)c2ccc(S(=O)(=O)N3CCCCC3)cc2)CC1`, which inhibition is on record?
Its inhibition is -0.79% (inactive).

With `Cc1cccc(N2C(=O)C3C(c4ccccc4)OC4(C(=O)c5ccccc5C4=O)C3C2=O)c1` (stereo not given) as the molecule, how does the inhibition read?
The inhibition was -14.2% (inactive).

With `COc1ccc(OC)c(NC(=O)CN2CCN(C(=O)c3ccco3)CC2)c1` as the molecule, how does the inhibition read?
The inhibition was 12.4% (inactive).

Which inhibition does the source give for `O=C(CCCCn1c(=O)[nH]c2ccccc2c1=O)NCc1ccc2c(c1)OCO2` here?
The inhibition was 1% (inactive).

Which inhibition does the source give for `O=C(COC(=O)c1n[nH]c2ccccc12)NCc1ccccc1` here?
Its inhibition is 4.29% (inactive).

For `CC(C)CNC(=S)NNC(=O)c1ccccc1OC(F)F`, which inhibition is on record?
Its inhibition is 9.35% (inactive).

With `c1ccc(-c2cn3c(n2)CCc2ccc4cccnc4c2-3)cc1` as the molecule, how does the inhibition read?
Its inhibition is 42.3% (active).

Which inhibition does the source give for `O=c1oc2c(CN3CCCCC3)c(O)ccc2c2c1CCCCC2` here?
Its inhibition is -5.61% (inactive).

Which inhibition does the source give for `O=S(=O)(Nc1ccccn1)c1ccc(Oc2ccccc2)cc1` here?
Its inhibition is 5.52% (inactive).
